Test systems include HCT-15 colon; HT29 colon; SNB-19 CNS; U251 CNS; PC-3 prostate; SK-MEL-5 melanoma; UACC-62 melanoma; LOX IMVI melanoma; SK-MEL-28 melanoma.
What all share (experiment): NCI-60 one-dose screen, 48 h (100 = growth as untreated, 0 = no growth, -100 = all killed)
Conditions in all cases: 10 µM unless noted

The results in this text go back to PubChem BioAssay (NCI).

The panel holds about 83,000 compounds, 20% with a hit somewhere; the sample as a whole holds those more often.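 48-hour exposure, single concentration, 96-well plates; percent growth endpoint where 0 means no net growth. Active: below 10.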 Values without a mark were called inactive. The source made the active and inactive calls.

For the compound `NS(=O)(=O)c1ccc(-n2ncc3c(=O)[nH]c(CN4CCN(c5cc6c(cc5F)c(=O)c(C(=O)O)cn6C5CC5)CC4)nc32)cc1`, the growth in the assay with HCT-15 colon is 89.7%; in the assay with HT29 colon, 101%; in the assay with SNB-19 CNS, 94.9%; in the assay on U251 CNS, 102%; in the assay on PC-3 prostate, 82.5%; with SK-MEL-5 melanoma, 96.7%. Also, the values for the growth in the assay with UACC-62 melanoma, in the assay with LOX IMVI melanoma and with SK-MEL-28 melanoma were 74%, 97.2% and 93.5%, respectively.
In the case of `COc1cc(NCCCCN=C(N)NC(N)=NC(C)C)c2ncccc2c1`, the growth was 122% in the assay on HCT-15 colon; 53.9% in the assay on HT29 colon; 55.9% with SNB-19 CNS; 50% with U251 CNS; 22.9% in the assay with PC-3 prostate; 17% in the assay on SK-MEL-5 melanoma. Moreover, the growth with UACC-62 melanoma was 77%; in the assay with SK-MEL-28 melanoma, 86.4%.
As to `Nc1nc2ccc(-c3nc4ccc5[nH]ncc5c4c4c3CCC4)cc2s1`, the growth with HCT-15 colon was 11.3%; with HT29 colon it was 8.06% (active); in the assay on SNB-19 CNS, 42.6%; in the assay on U251 CNS, 33.9%; in the assay on PC-3 prostate, 23.1%; in the assay with SK-MEL-5 melanoma it was 1.24% (active). Moreover, the growth in the assay with UACC-62 melanoma is -46.2% (active); in the assay on LOX IMVI melanoma, 19.6%; with SK-MEL-28 melanoma, 44.5%.
For `C=C1C(=O)O[C@H]2[C@H]1CC/C(Cn1cc(Cn3ccc4ccccc43)nn1)=C\CC[C@@]1(C)O[C@@H]21`, the growth in the assay with HCT-15 colon is -34.5% (active); in the assay with HT29 colon, -13.8% (active); with SNB-19 CNS it was 71.1%; in the assay with U251 CNS, 48.7%; in the assay with SK-MEL-5 melanoma, 30.1%; with UACC-62 melanoma it was 33.4%. Further, the growth is -82.8% (active) in the assay with LOX IMVI melanoma and 14% with SK-MEL-28 melanoma.
With `COCCOC(=O)C1=C(C)NC(=S)NC1c1ccc2c(c1)OCO2` (stereo unspecified), the growth in the assay with HCT-15 colon was 102%; in the assay with HT29 colon, 96.7%; with SNB-19 CNS, 100%; in the assay on U251 CNS, 104%; with PC-3 prostate, 95.7%; in the assay on SK-MEL-5 melanoma, 97.6%. Also, the values for the growth in the assay with UACC-62 melanoma, with LOX IMVI melanoma and in the assay with SK-MEL-28 melanoma were 102%, 101% and 114%, respectively.
As to `COc1cc(NCCCCCN=C(N)NC(N)=NC(C)C)c2ncccc2c1`, the growth was 110% in the assay with HCT-15 colon; 54.2% in the assay on HT29 colon; 33.2% with SNB-19 CNS; 20.5% in the assay on U251 CNS; 32.8% with PC-3 prostate; 5.87% (active) in the assay with SK-MEL-5 melanoma. The growth in the assay with UACC-62 melanoma is 36.8%; in the assay on LOX IMVI melanoma it was 9.91% (active); with SK-MEL-28 melanoma it was 60.1%.
`CCCCCCCCCC(=O)Oc1ccc(/C(=C(/C)Cc2cccc(OC)c2)c2ccc(OCCN(C)C)cc2)cc1`: the growth in the assay with HCT-15 colon is 105%; in the assay with HT29 colon, 109%; in the assay on SNB-19 CNS, 109%; in the assay with U251 CNS it was 110%; in the assay with PC-3 prostate, 110%; in the assay on SK-MEL-5 melanoma, 107%. Moreover, the growth with UACC-62 melanoma was 97.8%; with LOX IMVI melanoma, 102%; in the assay on SK-MEL-28 melanoma it was 114%.
Turning to `COc1ccc(C/C(C)=C(\c2ccc(OCCN3CCCCCC3)cc2)c2ccc(OC(=O)C3CCCCC3)cc2)cc1`, the growth in the assay on HCT-15 colon was 38.7%; in the assay on HT29 colon, -31.8% (active); in the assay on SNB-19 CNS it was 63.3%; in the assay with U251 CNS it was 44.1%; in the assay with PC-3 prostate, 50.7%; in the assay on SK-MEL-5 melanoma it was 65.4%. Further, the growth in the assay on UACC-62 melanoma was 63.5%; in the assay on SK-MEL-28 melanoma, 66.9%.
`COc1cc(/C=N\NC(=O)CN2CCN(c3cc4c(cc3F)c(=O)c(C(=O)N/N=C/c3ccc(O)c(OC)c3)cn4C3CC3)CC2)ccc1O`: the growth in the assay on HCT-15 colon was 97.2%; with HT29 colon it was 14.1%; in the assay on SNB-19 CNS, 55.5%; in the assay with U251 CNS, 55.3%; with PC-3 prostate, 69.7%; in the assay on SK-MEL-5 melanoma, 56.8%. Moreover, the growth in the assay with UACC-62 melanoma is 52.9%; with LOX IMVI melanoma, 8.64% (active); in the assay with SK-MEL-28 melanoma, 79.8%.
As for `COc1cccc(-c2nc3sccn3c2-c2ccnc(NCCCNS(=O)(=O)c3ccccc3)c2)c1`, the growth with HCT-15 colon is 27.6%; with HT29 colon it was 41.6%; with SNB-19 CNS, 68.7%; with U251 CNS, 65.4%; in the assay on SK-MEL-5 melanoma it was -29.8% (active); with UACC-62 melanoma, -27.7% (active). Further, the figures for the growth in the assay on LOX IMVI melanoma and in the assay with SK-MEL-28 melanoma were 35.1% and 66.8%, respectively.
For `COc1ccc(S(=O)(=O)NCCNc2nccc(-c3c(-c4cccc([N+](=O)[O-])c4)nc4sccn34)n2)cc1`, the growth in the assay on HCT-15 colon was 77.5%; in the assay with HT29 colon it was 74.8%; in the assay with SNB-19 CNS, 91.6%; with U251 CNS it was 91.1%; with PC-3 prostate, 64.6%; in the assay on SK-MEL-5 melanoma, 63.6%. Besides, the results for the growth in the assay with UACC-62 melanoma, in the assay with LOX IMVI melanoma and with SK-MEL-28 melanoma were 84%, 88.6% and 107%, respectively.
For `CC(C)(C)n1cc(-c2ccnc(NCCCNS(=O)(=O)c3cccc4ccccc34)c2)c(-c2cccc(O)c2)n1`, the growth was -19.5% (active) in the assay with HCT-15 colon; -20.2% (active) in the assay on HT29 colon; 56% with SNB-19 CNS; 27% in the assay with U251 CNS; 21.1% in the assay with PC-3 prostate; -20% (active) in the assay with SK-MEL-5 melanoma. Also, the growth in the assay with UACC-62 melanoma was 51.2%; with LOX IMVI melanoma, -45.1% (active); in the assay with SK-MEL-28 melanoma it was -37.2% (active).
`CN1CCN(Cc2ccc(NC(=O)c3cncc(C#Cc4cncc5nccnc45)c3)cc2C(F)(F)F)CC1`: the growth with HCT-15 colon is 40.6%; in the assay with HT29 colon it was 22.7%; in the assay on SNB-19 CNS, 92.1%; in the assay on U251 CNS, 76.3%; in the assay on SK-MEL-5 melanoma, 41.9%; with UACC-62 melanoma, 16.6%. For the same compound, the growth is -7.67% (active) with LOX IMVI melanoma and 13.3% in the assay with SK-MEL-28 melanoma.
Consider `Cc1ccc(-c2nc(/C=N/Nc3cc(C)nc4ccc(Cl)cc34)c(C)o2)cc1`, for which the growth was -67.5% (active) in the assay on HCT-15 colon; -77.9% (active) in the assay with HT29 colon; -44.7% (active) in the assay on SNB-19 CNS; -94.8% (active) in the assay with U251 CNS; 33.7% in the assay on PC-3 prostate; 49.6% in the assay with SK-MEL-5 melanoma. In addition, the growth in the assay on UACC-62 melanoma was 31.7%; with LOX IMVI melanoma, -80.3% (active); in the assay with SK-MEL-28 melanoma, -68.8% (active).
